{"source": "PubChem BioAssay (NCI)", "note": "About 83,000 compounds went through this panel and 20% of them were active in at least one assay; those are over-represented in the sample as a whole.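 Single-concentration screen, 48 h exposure, 96-well plates. Endpoint: percent growth. Below 10 = active.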 The source made the active and inactive calls.", "data": [{"system": "OVCAR-8 ovarian", "assay": "NCI-60 one-dose screen, 48 h (100 = growth as untreated, 0 = no growth, -100 = all killed)", "details": "10 µM unless noted", "values": [{"smiles": "CCOC(=O)C1=C(C)NC(SCc2nnc(-c3ccc(Cl)cc3)o2)=NC1c1ccc(Cl)cc1", "note": "(stereo not drawn)", "growth": "74.8% (inactive)"}, {"smiles": "O=Cc1ccc2nc(C(Cl)(Cl)Cl)ccc2c1", "growth": "107% (inactive)"}, {"smiles": "CCCc1n(Cc2ccc3ccccc3c2)c2ccccc2[n+]1Cc1ccc2ccccc2c1", "growth": "-71.3% (active)"}, {"smiles": "CC(CN1CCN(CCOCCO)CC1)CN1c2ccccc2Sc2ccc(Cl)cc21", "note": "(stereo not drawn)", "growth": "97.2% (inactive)"}, {"smiles": "Clc1ccc(Nc2ncnc3c2sc2ncccc23)c(Cl)c1", "growth": "4.31% (active)"}, {"smiles": "COc1ccc(/C=C(/C(=O)N2CCN(c3ccccc3)CC2)c2cc(OC)c(OC)c(OC)c2)cc1O", "growth": "14.1% (inactive)"}, {"smiles": "C#CCNC(=S)N/N=C(\\C)c1ccccn1", "growth": "12.4% (inactive)"}, {"smiles": "CC(C)NC(=O)OCC#CCOC(=O)NC(C)C", "growth": "115% (inactive)"}, {"smiles": "Cc1cc(C)c2c(n1)sc1c(Nc3ccc(Cl)cc3Cl)ncnc12", "growth": "3.79% (active)"}, {"smiles": "CCCCn1cnc(-c2cc(-c3ccccc3)cc(C(F)(F)F)c2)n1", "growth": "97.5% (inactive)"}, {"smiles": "O=C1c2ccccc2C(=O)c2c1oc1ccc3ccccc3c21", "growth": "88.2% (inactive)"}, {"smiles": "COC1=CC(c2ccc[nH]2)=N/C1=C\\c1[nH]c(C)c(C(=O)CCCCCCCCC(=O)O[C@H]2CC[C@H]3C4CCc5cc(O)ccc5C4CC[C@]23C)c1C", "note": "(stereo partly drawn)", "growth": "12.2% (inactive)"}, {"smiles": "CCSc1ccc([C@@H]2[C@@H](N)C(=O)N2c2cc(OC)c(OC)c(OC)c2)cc1", "growth": "32.4% (inactive)"}, {"smiles": "COc1ccc2[nH]cc(C(c3ccc(Cl)cc3)N3CCCC3)c2c1", "note": "(stereo not drawn)", "growth": "94.8% (inactive)"}, {"smiles": "Oc1[nH]c2ccc(Cl)cc2c1/C=c1/ccc2c(c1)N=C(c1ccc(F)cc1)N=2", "growth": "84.7% (inactive)"}, {"smiles": "COc1cc(-c2csc(NC(=O)Nc3cccc(C(F)(F)F)c3)n2)cc(OC)c1OC", "growth": "22.6% (inactive)"}, {"smiles": "O=C(Cc1ccc(Nc2ccnc(C(F)(F)F)c2)cc1)N/N=C/c1ccccc1O", "growth": "25.6% (inactive)"}, {"smiles": "COc1ccc2nc(C)cc(Nc3ccccc3O)c2c1", "growth": "32.6% (inactive)"}, {"smiles": "C[C@]12CCc3nc(Nc4ccc(O)cc4)sc3C1=CC[C@@H]1[C@@H]2CC[C@]2(C)/C(=N/NC(N)=S)CC[C@@H]12", "growth": "4.45% (active)"}, {"smiles": "CN(C)CCOc1nc2c3cccnc3cc(-c3cccc(Cl)c3)c2c2ncccc12", "growth": "14.7% (inactive)"}, {"smiles": "Oc1[nH]c2ccccc2c1/C=c1/ccc2c(c1)N=C(c1ccc(C(F)(F)F)cc1)N=2", "growth": "70.5% (inactive)"}, {"smiles": "COc1ccc(/C(=C\\c2ccc3c(c2)OCO3)C(=O)Nc2nc3ccc(F)cc3s2)cc1OC", "growth": "110% (inactive)"}, {"smiles": "O=C(Nc1ccccc1Cl)Oc1ccc2ccccc2c1", "growth": "84.1% (inactive)"}, {"smiles": "Nc1nc2c(c3ncccc13)C(c1ccccc1)Cc1ncccc1-2", "note": "(stereo not drawn)", "growth": "93.5% (inactive)"}, {"smiles": "COc1ccccc1NC(=O)OCC12COCN1COC2", "growth": "96% (inactive)"}, {"smiles": "COc1cc2c(cc1C)NC(=O)/C2=C\\c1c[nH]c2ccccc12", "growth": "69.3% (inactive)"}, {"smiles": "C=C(C)[C@@H]1CC[C@]2(C)[C@H](CC=C3[C@@H]4C[C@](C)(C(=O)N5CCN(C)CC5)CC[C@]4(C)CC[C@]32C)[C@@]1(C)CCC#N", "growth": "74.7% (inactive)"}, {"smiles": "COc1ccc(NC(=O)/C=C/c2ccc(Cl)c(Cl)c2)cn1", "growth": "61.1% (inactive)"}, {"smiles": "CC(C)c1[nH]ncc1-c1nc2ccc3[nH]ncc3c2c2c1CCCC2", "growth": "37.2% (inactive)"}, {"smiles": "COc1ccc(NC(=O)c2ccc(C(F)(F)F)nc2Nc2ccc(Cl)cc2C)cc1Cl", "growth": "15.6% (inactive)"}, {"smiles": "NCCCOc1cc2ccccc2cc1C(=O)NCCCOc1cc2ccccc2cc1C(=O)Nc1ccc(Cl)cc1O", "growth": "-57.6% (active)"}, {"smiles": "C/C=C(\\C)C(C(=O)NC1CCCCC1)N(C(=O)C1CCc2cc(F)ccc2O1)c1ccc([N+](=O)[O-])cc1", "note": "(stereo not drawn)", "growth": "88.4% (inactive)"}, {"smiles": "O=C(Cn1nncc1CN1C(=O)CSC1=O)Nc1ccc(F)cc1", "growth": "108% (inactive)"}, {"smiles": "CCC(C)C1NC(=O)c2nc(oc2-c2ccccc2)-c2csc(n2)-c2csc(n2)-c2nc(oc2C)-c2coc(n2)CNC(=O)C(C(C)CC)NC1=O", "note": "(stereo not drawn)", "growth": "-62% (active)"}, {"smiles": "C=CCn1c(C)nc2cc(Nc3nc(N4CCCC4)nc4nc[nH]c34)ccc21", "growth": "74.7% (inactive)"}, {"smiles": "Clc1ccc(Nc2ncnc3c2sc2ncccc23)cc1", "growth": "12.2% (inactive)"}, {"smiles": "Cc1ccc(NC(=O)c2nc(S(C)(=O)=O)oc2-c2ccc(F)cc2)cc1Nc1ccc2ncn(C)c(=O)c2c1", "growth": "30.6% (inactive)"}, {"smiles": "CCCCNCC(O)c1cc(-c2ccc(C(F)(F)F)cc2)nc(-c2ccc(C(F)(F)F)cc2)c1", "note": "(stereo not drawn)", "growth": "-71.1% (active)"}]}]}
